In general, viability refers to a read-out of living cells in per cent, often relative to untreated cells. As a reminder, the inhibition is the relative decrease from the control value, in per cent.

The text below walks through data of PubChem BioAssay.

Experiment [1] is described as follows: hESC survival regulators, cell-based (AID 493140; call rule not given here;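 note: cells exposed to compounds for four days before counting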). To be noted: human embryonic stem cell survival screen; stronger effect = higher value.
Experiment [2] is described as follows: sensitizers of A549 cells to miR-34 induction, primary screen, imaging, A549 dox-inducible miR-34, nuclei and caspase counts (AID 1347080;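 active = compounds whose cell count with miR-34 switched on is under 0.7 times the count with it off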). As to conditions: A549 miR-34 inducible, Hoechst nuclei count, 48 h.
A short description of experiment [3]: inhibitors of Cryptococcus chitosan production, flow cytometry, Cibacron Brilliant Red staining (AID 1347148; call rule not given here;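 note: compound exposure lasted three days at 37 degrees C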). To be noted: Cryptococcus neoformans chitosan, stronger effect = lower value; at 10 µM unless noted. (A flow cytometer gives signals particle by particle.)
The nature of experiment [4]: ovarian cancer cell viability with rucaparib, profiling panel, oncology-focused library, rucaparib conditional (AID 1508598). As to conditions: patient-derived ovarian cancer cells, CellTiter-Glo viability, 144 h, stronger effect = lower value. (ATP-based viability assays read luminescence as a measure of living cells.)
The nature of experiment [5]: circadian clock period modulators, cell-based, LOPAC library, luminescence reporter (AID 2774; call rule not given here;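 note: values are relative to mean of DMSO wells on each plate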). To be noted: circadian reporter cells, at 7 µM, actives lie on both sides.
The test system of experiment [6] is Hepatitis C virus NS3 helicase. Put plainly: HCV NS3 helicase inhibitors, primary screen, biochemical, fluorescence polarization, LOPAC1280 library (AID 687035; in the data active = inhibition above about 37%). As to conditions: Purified HCV NS3 helicase, Cy5-dT15 ssDNA binding fluorescence polarization; stronger effect = higher value; concentration not given here. (In general: Fluorescence polarisation rises when a labelled molecule tumbles more slowly, as on binding a larger partner.)

Experiment [7] in a line: Cy5 fluorescence quenching or enhancement artefacts, artefact control for HCV NS3 helicase inhibitor project, biochemical, LOPAC1280 (AID 687037; call rule not given here). To be noted: Cy5-DNA-NS3h complex fluorescence interference counterscreen.
The nature of experiment [8]: phospholipid biosynthesis inhibitors in animal cells, primary screen, cell-based, LOPAC library, screen 4 (AID 1347384; call rule not given here). As to conditions: phospholipid biosynthesis inhibition screen, at 10 µM.
A short description of experiment [9]: viability rescue of complex I mutant cybrids, primary screen, cell-based, galactose medium, ATP luminescence (AID 1645843;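 active = z-score of at least 1.8 in each of two replicates, scored against plate mean and spread of sample wells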;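 note: positive z means more ATP and so rescue of galactose-driven cybrid death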). As to conditions: complex I mutant cybrid cells, 72 h, stronger effect = higher value.
Setting [10] is: stronger effect = lower value, cell number ratio, induced over uninduced.
The mark [11] stands for this setting: measured here: relative caspase fold change +Dox/-Dox.
Setting [12] is: measured here: total cells with miR-34 induction, stronger effect = lower value.
Setting [13] is: measured here: total cells without miR-34 induction.

Several values for one entry are separate records, joined by “and”; a condition that tells them apart may be missing. Equal entries are not always repeated. Activity calls are given as the source filed them.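 Rule for the calls, unless noted: active = normalized viability below 100% at a tested concentration; inactive = the rest.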 Where a SMILES comes first, the peptide text is derived from it. The star is where a group is joined. Cbz = O=C(OCc1ccccc1)*; CH2F = FC*

Turning to `CCCCC/C=C\C/C=C\C/C=C\CC1OC1CCCC(=O)O` (centres undefined), the survival in experiment [1] is 114 (inactive). The fold change in [2] (setting [10]) was 0.939 (inactive); in experiment [2] (setting [11]) it was 1.34. Moreover, the values for the cell count in experiment [2] (setting [12]) and in [2] (setting [13]) were 5900 and 6280, respectively. Moreover, the fold fluorescence in [3] is 4.93 [at 1 µM] (inactive).

Take `COC(=O)C[C@H](NC(=O)[C@H](C)NC(=O)[C@@H](NC(=O)OCc1ccccc1)C(C)C)C(=O)CF` (Cbz-Val-Ala-Asp(OMe)-CH2F): the fold change in experiment [2] (setting [10]) is 0.848 (inactive); in [2] (setting [11]), 0.772. Further, the cell count turned out to be 5320 in experiment [2] (setting [12]) and 6270 in experiment [2] (setting [13]). For the same compound, the fold fluorescence in experiment [3] was 3.45 [at 107 µM] (inactive). The viability is 111% (inactive) in experiment [4] (at 0.000305 µM, OCI-C5x cells, with rucaparib 10 µM, 100% = cells with rucaparib alone); 113% (inactive) in experiment [4] (at 0.000305 µM, OCI-C5x cells, without rucaparib); 101% (inactive) in experiment [4] (at 0.000305 µM, OCI-P5x cells, with rucaparib 20 µM, 100% = cells with rucaparib alone); 108% (inactive) in experiment [4] (at 0.000305 µM, OCI-P5x cells, without rucaparib); 113% (inactive) in [4] (at 0.00122 µM, OCI-C5x cells, with rucaparib 10 µM, 100% = cells with rucaparib alone); 122% (inactive) in experiment [4] (at 0.00122 µM, OCI-C5x cells, without rucaparib). Moreover, the viability was 104% (inactive) in experiment [4] (at 0.00122 µM, OCI-P5x cells, with rucaparib 20 µM, 100% = cells with rucaparib alone); 107% (inactive) in [4] (at 0.00122 µM, OCI-P5x cells, without rucaparib); 106% (inactive) in experiment [4] (at 0.00488 µM, OCI-C5x cells, with rucaparib 10 µM, 100% = cells with rucaparib alone); 114% (inactive) in experiment [4] (at 0.00488 µM, OCI-C5x cells, without rucaparib); 102% (inactive) in [4] (at 0.00488 µM, OCI-P5x cells, with rucaparib 20 µM, 100% = cells with rucaparib alone); 112% (inactive) in experiment [4] (at 0.00488 µM, OCI-P5x cells, without rucaparib). The viability was 113% (inactive) in [4] (at 0.0195 µM, OCI-C5x cells, with rucaparib 10 µM, 100% = cells with rucaparib alone); 119% (inactive) in experiment [4] (at 0.0195 µM, OCI-C5x cells, without rucaparib); 110% (inactive) in experiment [4] (at 0.0195 µM, OCI-P5x cells, with rucaparib 20 µM, 100% = cells with rucaparib alone); 102% (inactive) in experiment [4] (at 0.0195 µM, OCI-P5x cells, without rucaparib); 110% (inactive) in experiment [4] (at 0.0781 µM, OCI-C5x cells, with rucaparib 10 µM, 100% = cells with rucaparib alone); 120% (inactive) in [4] (at 0.0781 µM, OCI-C5x cells, without rucaparib). For the same compound, the viability in experiment [4] (at 0.0781 µM, OCI-P5x cells, with rucaparib 20 µM, 100% = cells with rucaparib alone) was 108% (inactive); in experiment [4] (at 0.0781 µM, OCI-P5x cells, without rucaparib), 111% (inactive); in experiment [4] (at 0.313 µM, OCI-C5x cells, with rucaparib 10 µM, 100% = cells with rucaparib alone), 104% (inactive); in [4] (at 0.313 µM, OCI-C5x cells, without rucaparib), 118% (inactive); in experiment [4] (at 0.313 µM, OCI-P5x cells, with rucaparib 20 µM, 100% = cells with rucaparib alone), 96.2% (active); in [4] (at 0.313 µM, OCI-P5x cells, without rucaparib), 107% (inactive). The viability is 117% (inactive) in experiment [4] (at 1.25 µM, OCI-C5x cells, with rucaparib 10 µM, 100% = cells with rucaparib alone); 115% (inactive) in experiment [4] (at 1.25 µM, OCI-C5x cells, without rucaparib); 103% (inactive) in [4] (at 1.25 µM, OCI-P5x cells, with rucaparib 20 µM, 100% = cells with rucaparib alone); 106% (inactive) in [4] (at 1.25 µM, OCI-P5x cells, without rucaparib); 115% (inactive) in experiment [4] (at 5 µM, OCI-C5x cells, with rucaparib 10 µM, 100% = cells with rucaparib alone); 119% (inactive) in experiment [4] (at 5 µM, OCI-C5x cells, without rucaparib). For the same compound, the viability in experiment [4] (at 5 µM, OCI-P5x cells, with rucaparib 20 µM, 100% = cells with rucaparib alone) was 106% (inactive); in experiment [4] (at 5 µM, OCI-P5x cells, without rucaparib) it was 108% (inactive).

On to `CCCCC/C=C\C/C=C\C/C=C\C/C=C\CCCC(=O)O[C@@H](CO)COC(=O)CCCCCCCCCCCCCCCCC`, for which, in experiment [1], the survival is 92.4 (inactive). The fold change in [2] (setting [10]) was 0.967 (inactive); in experiment [2] (setting [11]), 1.14. Also, the cell count in [2] (setting [12]) turned out to be 5940; in experiment [2] (setting [13]), 6140. The fold fluorescence in [3] is 5.53 (inactive).

As for `CCCCCCCCCCC/C=C\C/C=C\CCCC(=O)O`, in experiment [1], the survival was 98.8 (inactive). Further, the fold change is 0.918 (inactive) in [2] (setting [10]) and 0.921 in experiment [2] (setting [11]). Moreover, the cell count in experiment [2] (setting [12]) is 5350; in experiment [2] (setting [13]) it was 5820. The fold fluorescence in experiment [3] is 4.42 (inactive).

As to `O=Cc1c2[nH]c3ccccc3c2cc2[nH]c3ccccc3c12`, in experiment [1], the survival is 124 (inactive). The fold change was 0.873 (inactive) in [2] (setting [10]) and 1.33 in experiment [2] (setting [11]). For the same compound, the cell count came out at 4820 in experiment [2] (setting [12]) and 5520 in experiment [2] (setting [13]). In addition, the fold fluorescence in [3] is 4.2 (inactive).

For the compound `CCCCC/C=C\C\C=C/C=C/C=C/[C@@H](SC[C@H](NC(=O)CC[C@H](N)C(=O)O)C(=O)NCC(=O)O)[C@@H](O)CCCC(=O)O`, the fold change was 1.08 (inactive) in experiment [2] (setting [10]) and 1.43 in experiment [2] (setting [11]). The cell count in experiment [2] (setting [12]) was 6410; in [2] (setting [13]), 5930. The fold fluorescence in [3] is 3.59 [at 1 µM] (inactive).

Take `CCCCC/C=C\C[C@H](O)/C=C/C=C\C/C=C\CCCC(=O)O`: in experiment [1], the survival is 93.5 (inactive). Moreover, the values for the fold change in experiment [2] (setting [10]) and in [2] (setting [11]) were 0.969 (inactive) and 1.13, respectively. The cell count stood at 5180 in [2] (setting [12]) and 5340 in [2] (setting [13]). Further, the fold fluorescence in experiment [3] is 4.99 [at 1 µM] (inactive) and 5.6 [at 1 µM] (inactive).

`CCCCCCCCCC(=O)N[C@H](CN1CCOCC1)[C@H](O)c1ccccc1`: in experiment [1], the survival was 80.8 (inactive). The fold change in [2] (setting [10]) is 0.988 (inactive); in experiment [2] (setting [11]), 1.18. For the same compound, the cell count came out at 5550 in experiment [2] (setting [12]) and 5620 in experiment [2] (setting [13]). Also, the fold fluorescence in [3] is 3.25 (active).

On to `CCCCCCCCCCCCCCC[C@H](O)[C@H](N)CO`, for which, in experiment [5], the period change is -0.08 h (inactive). Also, the inhibition in experiment [6] is 4% (inactive). Moreover, the fluorescence ratio (interference) in experiment [7] was 0.9 (inactive). For the same compound, the fold change in experiment [2] (setting [10]) was 0.911 (inactive); in experiment [2] (setting [11]), 1.55. Besides, the cell count in [2] (setting [12]) is 1060; in [2] (setting [13]), 1170. Also, the fold fluorescence in experiment [3] was 8.12 (inactive). Further, in experiment [8], the call was inactive. Besides, in [9], the z-score was -0.39 (inactive).

For the compound `CCCCC/C=C\CC1OC1C/C=C\C/C=C\CCCC(=O)O` (centres undefined), in experiment [1], the survival is 104 (inactive). The fold change in experiment [2] (setting [10]) was 1.05 (inactive); in experiment [2] (setting [11]), 1.1. Further, the cell count in experiment [2] (setting [12]) came to 5770; in [2] (setting [13]) it was 5500. For the same compound, in [3], the fold fluorescence is 6.17 [at 1 µM] (inactive).

With `CCCCC/C=C\C/C=C\CC1OC1C/C=C\CCCC(=O)O` (centres undefined), in experiment [1], the survival was 95.7 (inactive). For the same compound, the fold change in experiment [2] (setting [10]) is 1.01 (inactive); in experiment [2] (setting [11]), 1.19. For the same compound, the figures for the cell count in experiment [2] (setting [12]) and in experiment [2] (setting [13]) were 5810 and 5750, respectively. Further, in experiment [3], the fold fluorescence was 5.26 [at 1 µM] (inactive).

Regarding `CC(C)n1cnc2c(NCc3ccccc3)nc(NCCO)nc21`, in experiment [1], the survival was 106 (inactive). Besides, the fold change is 1.14 (inactive) in [2] (setting [10]) and 1.24 in [2] (setting [11]). Also, the values for the cell count in experiment [2] (setting [12]) and in experiment [2] (setting [13]) were 2020 and 1780, respectively. Besides, the fold fluorescence in [3] is 3.89 [at 153.2 µM] (inactive).

As to `CCCCCC1OC1C/C=C\C/C=C\C/C=C\CCCC(=O)O` (centres undefined), the survival in [1] is 88.4 (inactive). In addition, the fold change in experiment [2] (setting [10]) is 0.949 (inactive); in experiment [2] (setting [11]), 1.73. Besides, the cell count is 6230 in [2] (setting [12]) and 6560 in experiment [2] (setting [13]). Also, the fold fluorescence in [3] was 5.49 [at 1 µM] (inactive).

`O=C(Nc1ccc2[nH]ncc2c1)C1CCC1`: the fold change is 1.01 (inactive) in experiment [2] (setting [10]) and 1.17 in [2] (setting [11]). Also, the results for the cell count in [2] (setting [12]) and in experiment [2] (setting [13]) were 9900 and 9790, respectively. Besides, in experiment [8], the outcome was inactive. For the same compound, the z-score in [9] is 0.43 (inactive).

As to `COc1ccc(/C=C/c2nc(NCCCN(C)C)c3ccccc3n2)cc1`, the fold change in experiment [2] (setting [10]) was 1.02 (inactive); in [2] (setting [11]), 1.21. Also, the results for the cell count in [2] (setting [12]) and in experiment [2] (setting [13]) were 1330 and 1300, respectively. For the same compound, in experiment [8], the compound was called inactive. In addition, the z-score in [9] is -1.21 (inactive).
